Results on 58 compounds are retold here after PubChem BioAssay AID651821 (The Scripps Research Institute Molecular Screening Center, 2012).

Where “and” joins values, the source holds several entries; their conditions need not be identical. Equal entries are not always repeated. The campaign covered roughly 370,000 compounds. About 4,700 (1.3%) were called active.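 How the source made its calls: active means inhibition above the plate cutoff, the mean of all test compounds on that plate plus 3 SD (cut at about 35% in these data); inactive means the rest.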 This excerpt belongs to a sample that is enriched for actives.

The assay in a line: small molecules binding CAG repeat RNA – biochemical, fluorescence, primary screen (AID 651821).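 Further: 0% = DMSO alone and 100% = 100 µM mitoxantrone as full dye displacement; higher means more dye released from RNA so lower well fluorescence.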 Particulars: r(CAG) RNA repeat, TO-PRO-1 dye displacement fluorescence; at 3 µM; hits give high values.
Consider `COc1cccc(CN(C)CC(=O)Nc2sc3c(c2C#N)CCC3)c1`, for which the inhibition (usually the change of the read-out against control, counted positive when it falls) is -1.59% (inactive).

Take `COc1ccnc(NC(=S)N2CCN(c3ncc(C(F)(F)F)cc3Cl)CC2)c1`: the inhibition was 2.94% (inactive).

On to `Cc1ccc(Nc2nc(-c3ccc(O)cc3O)cs2)nc1`, for which the inhibition was 36.2% (active).

For the compound `COc1ccc(-c2cc(C(=O)NC(C(=O)O)C(C)C)c(C)o2)cc1OC` (stereo not drawn), the inhibition was 6.76% (inactive).

As for `Cc1ccccc1CN1CCCCC(NC(=O)Nc2ccccc2F)C1=O` (stereo not drawn), the inhibition is 4.44% (inactive).

For the compound `Cc1ccccc1NC(=O)COC(=O)c1ccc(Sc2ncn[nH]2)c([N+](=O)[O-])c1`, the inhibition is 6.52% (inactive).

For `O=C(NCc1ccccc1)[C@H]1CCCN1C(=O)[C@H]1CCCN1C(=O)c1cc(F)cc(F)c1`, the inhibition is -2.08% (inactive).

Regarding `CC(c1c[nH]c2ccccc12)c1c(-c2ccccc2)n(C)c2ccccc12` (stereo not drawn), the inhibition is 8.54% (inactive).

For `O=C(Nc1nnc(-c2ccccc2F)s1)c1ccccc1F`, the inhibition is 0.79% (inactive).

As to `O=C(CSc1nc2c(c(=O)[nH]1)CCCC2)N1CCCCC1`, the inhibition is 3.54% (inactive).

In the case of `CCC(c1ccc(NC(=O)OC(C)(C)C)cc1)c1cc(OC)cc(OC)c1` (stereo not drawn), the inhibition is 3.19% (inactive).

Turning to `Cc1ccc(S(=O)(=O)NCCCn2ccnc2)cc1C(=O)NC(C)C`, the inhibition was -1.64% (inactive).

Regarding `CS(=O)(=O)c1ccccc1C(=O)Nc1ccc2sccc2c1`, the inhibition is 2.53% (inactive).

For `Clc1ccc(-n2c(COc3ccccc3)nnc2SCc2nc3ccccc3[nH]2)cc1`, the inhibition was 2.7% (inactive).

With `Cc1cc(C)nc(NS(=O)(=O)c2ccc(N/C=C\C(=O)c3cccs3)cc2)n1`, the inhibition is 10.2% (inactive).

`O=C(NCCc1c[nH]c2ccccc12)OCc1cn(-c2c(F)cccc2F)nn1`: the inhibition was 0.36% (inactive).

Take `CCCNC(=O)C1CC(=O)N(c2ccc(OCc3ccccc3)cc2)C1` (stereo not drawn): the inhibition was 1.21% (inactive).

For `COC(=O)C1CN(CC(C)C)CCS(=O)(=O)N1Cc1ccc(C)cc1` (stereo not drawn), the inhibition is 2.99% (inactive).

As for `Cc1ccccc1C(=O)N1CCC(C(=O)Oc2ccc(C#N)cc2)CC1`, the inhibition is -7.52% (inactive).

With `CCCCN1C(=O)C(=O)N(CC(=O)Nc2cccc(C(C)=O)c2)C1=O`, the inhibition was 4.35% (inactive).

Turning to `O=C(C=CC(=O)Nc1ccc(F)cc1F)Nc1ccc(F)cc1F`, the inhibition was 0.56% (inactive).

`COC(=O)C[C@@H]1CC[C@H]2[C@@H](COc3ccc(NS(=O)(=O)CC(F)(F)F)cc3C(=O)N2C)O1`: the inhibition was 2.52% (inactive).

As to `CN(c1ccccc1)S(=O)(=O)c1ccc(C(=O)NCc2cccnc2)cc1`, the inhibition was 2.25% (inactive).

In the case of `CC(C)CNc1cccc2c1S(=O)(=O)N[C@H](C)CO2`, the inhibition was 2.72% (inactive).

On to `CC1(C(=O)NS(=O)(=O)c2ccc(C#N)cc2)CCN1C(=O)c1ccc(C2CCCCC2)cc1` (stereo not drawn), for which the inhibition was 46.9% (active).

On to `NC(=O)c1ncn([C@@H]2O[C@H](C(=O)O)[C@@H](O)[C@H]2O)n1`, for which the inhibition is 1.22% (inactive).

On to `COC(=O)[C@]12C[C@H](CC(=O)NCc3ccccc3)C(=O)N(Cc3ccccc3)C1=C[C@H](COCc1ccccc1)O[C@@H]2C`, for which the inhibition was 8.61% (inactive).

Take `CCOC(=O)C1(Cc2ccccc2)CCN(Cc2cn(C(C)=O)c3ccccc23)CC1`: the inhibition is -1.49% (inactive).

Take `CCOC(=O)N1CCN(C(=O)C[C@@H]2C(=O)N(CCc3ccc(Cl)cc3)C3=CCCC[C@]32C(=O)OCC)CC1`: the inhibition is 3.44% (inactive).

As for `c1ccc(Cc2c(-c3ccco3)nc3c4ccccc4ccn23)cc1`, the inhibition is 13.8% (inactive).

Consider `Fc1cccc(Cc2c(-c3ccc(Cl)cc3)nc3ccc(Cl)cn23)c1`, for which the inhibition was 20.9% (inactive).

In the case of `Cc1cc(/C=N/Nc2ccc([N+](=O)[O-])cn2)c(C)n1-c1cccc(C(=O)O)c1`, the inhibition is 47.8% (active).

For the compound `CCc1ccccc1NC(=O)CSc1nnc(-c2cccs2)o1`, the inhibition is -0.17% (inactive).

With `CCN(CC(=O)NCc1cccs1)C(=O)c1cccc(S(=O)(=O)Nc2ccccc2OC)c1`, the inhibition was -2.88% (inactive).

Consider `O=C(Nc1ccccc1)N1CCN(Cc2nc3ccccc3c(=O)[nH]2)CC1`, for which the inhibition is -0.05% (inactive).

With `CCOC(=O)C1Sc2[nH]c(=O)sc2C(c2ccc(Cl)cc2)C1C(=O)OCC` (stereo not drawn), the inhibition was 24.3% (inactive).

Consider `COc1cccc(-c2coc3cc4oc(=O)c(CC(=O)O)c(C)c4cc23)c1`, for which the inhibition was 46.5% (active).

Consider `CC1CCN(C(=O)c2ccccc2NC(=O)Cc2ccccc2)CC1`, for which the inhibition is -6.63% (inactive).

For `CN[C@H]1C[C@H]2c3[nH]c4c(-c5ccccc5)cccc4c3CCN2C(=O)[C@H]1[C@H](C)O`, the inhibition was 1.12% (inactive).

For the compound `Cc1nnc(SCC(=O)NCc2cccs2)[nH]c1=O`, the inhibition was 1.73% (inactive).

In the case of `O=C(NNC(=S)NC(=O)c1cn(-c2ccccc2)nc1-c1ccccc1)c1ccncc1`, the inhibition is 42.5% (active).

`CC(=O)Oc1ccc(N(C(C)=O)S(=O)(=O)c2ccc3ccccc3c2)cc1Br`: the inhibition is 2.18% (inactive).

Consider `O=C1C2C3C=CC(C3)C2C(=O)N1c1ccc(S(=O)(=O)Nc2nccs2)cc1` (stereo not drawn), for which the inhibition was 0.76% (inactive).

Consider `Cc1c(C(=O)CN2CCOCC2)[nH]c2ccccc12`, for which the inhibition is 1.32% (inactive).

`CCOc1cc(C(=O)Nc2ccc(S(=O)(=O)Nc3cnc4ccccc4n3)cc2)cc(OCC)c1OCC`: the inhibition is 66.1% (active).

As to `Cc1noc(NS(=O)(=O)c2ccc(N3CC(O)=C(c4ccccc4)C3=N)cc2)c1C`, the inhibition was 2.76% (inactive).

On to `Cc1cc(C)c2nc(-c3ccco3)cc(C(=O)O)c2c1`, for which the inhibition is 67.3% (active).

In the case of `CCN1C(=O)/C(=C2/Sc3ccccc3N2CCCS(=O)(=O)O)SC1=S`, the inhibition is 51.4% (active) and 69.1% (active).

In the case of `Cc1ccc(C2=CCN(C)C(=O)N2c2ccc(Cl)cc2)cc1`, the inhibition was 6.97% (inactive).

For `Cc1ccc(-n2c(SCC(=O)Nc3cccc4ccccc34)nnc2-c2ccccn2)cc1`, the inhibition is 3.79% (inactive).

As for `Cc1cc(NS(=O)(=O)c2ccc(NC(=O)CSc3nnc(-c4ccc(C(C)(C)C)cc4)n3Cc3ccco3)cc2)nc(C)n1`, the inhibition is 37% (active).

For the compound `N#Cc1cccc(C(=O)NCC2CCN(C(=O)C(=O)c3cc4ccccc4o3)CC2)c1`, the inhibition was 2.89% (inactive).

For the compound `Cc1ccccc1S(=O)(=O)N1[C@@H](c2cccc(Cl)c2)C(C(=O)O)=CC[C@H]1c1ccc(Cl)cc1`, the inhibition is 81.4% (active).

Regarding `CC(=O)N1CCCN(C2=Nc3ccccc3Sc3ccccc32)CC1`, the inhibition is -1.49% (inactive).

Take `COc1ccccc1C(=O)CSc1nnc(-c2ccccn2)n1-c1ccccc1`: the inhibition was 5.14% (inactive).

Turning to `COC(=O)C(C(=O)OC)c1ccccc1NS(=O)(=O)c1cccc2ccccc12`, the inhibition is 6.69% (inactive).

Turning to `C/C(=N\NC(=O)c1ccc(NS(=O)(=O)c2cccs2)cc1)c1ccc2ccccc2c1`, the inhibition is 19.2% (inactive).

For `CCc1nnc(NC(=O)CSc2nnnn2-c2cccc(C(C)=O)c2)s1`, the inhibition is -0.71% (inactive).
